# Data reported in PubChem BioAssay (NCATS).
# Records with an inconclusive call do not appear. Where a call stands in place of a potency, no number is given. Calls of active or inactive are those of the source. The call rests on the fitted dose curve; in most records, active means well fitted inhibition curve with a large enough effect; inconclusive means small, poorly fitted or top-dose-only effect; inactive means flat fitted curve, though single readings scatter.
# Experiment: BET inhibitor-based combinations targeting novel dependencies in MECOM-rearranged (r) AML: AML-191 cell line (AID 2202236; further: nearly all actives have a fitted effect of over 35% in size)
# Conditions: AML-191 viability, CellTiter-Glo luminescence, 48 h; series mostly up to 46 µM
# Text: Ecotropic viral insertion site 1 (EVI1) is located on chromosome 3q26.2 as part of the MECOM (MDS and EVI1 complex) locus. Under normal hematopoiesis, EVI1 is a regulator of hematopoietic stem cell maintenance and self-renewal and EVI1 levels decrease as the cells differentiate. In approximately 5-10% of de novo acute myeloid leukemia (AML) EVI1 is aberrantly expressed, including Chromosomal inv(3)(q21;q26.2) or t(3;3)(q21;q26.2) alterations (MECOM-r) that account for about 50% of AML with EVI1 overexpression 31. AMLs with high levels of EVI1 have a poor prognosis and an overall survival time averaging between 10-14 months. EVI1 overexpression confers resistance in leukemia cells, highlighting the need to develop new targeted therapies for EVI1 overexpressing AMLs.
# Here, we performed an unbiased chemical drug screening by evaluating the single agent activity of a collection of 2,480 oncology-focused, approved and investigational drugs (NCATS Mechanism Interrogation Plates, MIPE v5.0) against a panel of seven AML cell lines. These included four MECOM-r cell-lines (AML-191, AML-194, UCSD-AML1 and HNT-34) and three non-MECOM-r AMLs (MV4-11, OCI-AML3 and SET-2). Exploiting the mechanistic redundancy built in the library, we identified target-level sensitivities in MECOM-r AML cells and relative activity as compared to other AML subtypes.
# A collection of 2480 mechanistically annotated dugs (MIPE v5.0) was used to screen four 3q26.2 rearranged AML cell lines and three non-3q26.2 rearranged AML cell lines. This library purposely exploits redundancy by including multiple inhibitors of key onco-targets, while simultaneously encompassing mechanistic diversity, targeting more than 800 distinct mechanisms of action. Briefly, cells were seeded in 5 uL of growth media using a Multidrop Combi dispenser into 1536 well white polystyrene tissue culture treated plates (Corning) at a density of 500cells/well. For each cell-line, for each of the 2480 drugs in MIPE v5.0 library, an 11-point dose curve was generated via a 1536 pin-tool. Plates were incubated for 48 hr at standard incubator conditions, covered by a stainless steel gasketed lid to prevent evaporation. Cell viability was determined by luminescence based, Cell Titer Glo assay (Promega). In detail, 3 uL of Cell Titer Glo were added to each well and plates were incubated at room temperature for 15 min with a stainless-steel lid in place. Luminescence readings were taken using a Viewlux (PerkinElmer) with a 2 s exposure time per plate. Compound dose-response curves were normalized to DMSO and empty well controls on each plate. Quantitative drug activity data from dose-response curves was determined utilizing area Under the Curve (AUC) and Z-transformed AUC (Z-AUC, a mean-centering transformation applied to each individual cell-line screened).
# Potency means the concentration at half of the fitted maximal effect.
row,Compound,Potency
1,Cc1[nH]ncc1-c1cc2nc([C@@H]3CC4CCN3CC4)[nH]c(=O)c2s1,8.33 µM (active)
2,COC(=O)[C@]12CCC(C)(C)C[C@H]1[C@H]1C(=O)C=C3[C@@]4(C)C=C(C#N)C(=O)C(C)(C)[C@@H]4CC[C@@]3(C)[C@]1(C)CC2,1.86 µM (active)
3,O=C1CC[C@@]2(O)[C@H]3Cc4ccc(O)c5c4[C@@]2(CCN3CC2CC2)[C@H]1O5,inactive
4,C[C@]12CC[C@H]3[C@@H](CC[C@@]45O[C@@H]4C(O)=C(C#N)C[C@]35C)[C@@H]1CC[C@@H]2O,inactive
5,O=C(O)C(=O)c1cn(Cc2ccccc2)c2ccc(-c3ccc(OC(F)(F)F)cc3)cc12,inactive
6,COC[C@@H](NC(C)=O)C(=O)NCc1ccccc1,inactive
7,O=c1cccc2n1CC1CNC[C@H]2C1,inactive
8,CN1C(=O)[C@@H](NC(=O)[C@H](CCC(F)(F)F)[C@H](CCC(F)(F)F)C(N)=O)N=C(c2ccccc2)c2ccccc21,inactive
9,O=S(=O)(F)Cc1ccccc1,inactive
10,CC(C)C[C@H](CN)CC(=O)O,inactive
11,C[C@@]12OC(=O)[C@]1([C@@H](O)[C@@H]1C=CCCC1)NC(=O)[C@@H]2CCCl,0.0263 µM (active)
12,COc1ccc(C(=O)c2c(C)n(CCN3CCOCC3)c3ccccc23)cc1,2.63 µM (active)
13,CN(C)[C@@H]1C(=O)C(C(N)=O)=C(O)[C@@]2(O)C(=O)C3=C(O)c4c(O)cccc4[C@@](C)(O)[C@H]3[C@H](O)[C@@H]12,inactive
14,Cc1cc(SCc2sc(-c3ccc(C(F)(F)F)c(F)c3)nc2C)ccc1OCC(=O)O,inactive
15,Cn1c(COP(=O)(NCCBr)NCCBr)cnc1[N+](=O)[O-],inactive
16,CC1(C)C(=O)N(c2ccc(C#N)c(C(F)(F)F)c2)C(=S)N1Cc1ccc(-c2cn[nH]n2)cc1,18.6 µM (active)
17,C[C@@H](C1CC[C@@]2(O)C3=CC(=O)[C@@H]4C[C@@H](O)[C@@H](O)C[C@]4(C)[C@H]3CC[C@]12C)[C@H](O)CCC(C)(C)O (stereo not given in full),inactive
18,O=C(Nc1ccncc1)C(=O)c1cn(Cc2ccc(Cl)cc2)c2ccccc12,0.263 µM (active)
19,C#C[C@]1(O)C=C[C@H]2[C@@H]3CCC4=CC(=O)CC[C@@H]4[C@H]3CC[C@@]21CC,inactive
20,COc1cc(C)[nH]c(=O)c1CNC(=O)c1c(C)n([C@H](C)C2CCOCC2)c2ccccc12,inactive

row,Compound,Potency
1,O=C(Oc1ccc([N+](=O)[O-])cc1)N1CCC(C(O)(c2ccc3c(c2)OCO3)c2ccc3c(c2)OCO3)CC1,inactive
2,COc1cc2c(cc1F)C(c1ccccc1Cl)=Nc1c(n[nH]c1C)N2,1.66 µM (active)
3,COc1ccc(N(C(=O)Oc2c(C)cccc2C)c2ccnc(Nc3ccc(N4CCN(C)CC4)cc3)n2)c(OC)c1,2.63 µM (active)
4,C/C=C(/C)C(=O)O[C@H]1C(C)=C2[C@H]([C@@H]1OC(=O)CCCCCCC)[C@@](C)(OC(C)=O)C[C@H](OC(=O)CCC)[C@@]1(O)[C@H]2OC(=O)[C@@]1(C)O,0.417 µM (active)
5,CC(N[C@H]1C[C@@H]1c1ccccc1)c1ccc2c(c1)OCCO2 (stereo not given in full),inactive
6,O=C(Oc1ccc([N+](=O)[O-])cc1)N1CCN(Cc2cccc(Oc3ccccc3)c2)CC1,inactive
7,CN(C)CCN(C)CCc1ccc(Cl)c(Cl)c1,inactive
8,C[C@]12CC[C@@H]3[C@@H](CCC4=CC(=O)CC[C@@H]43)[C@@H]1CC[C@@H]2OC(=O)CCc1ccccc1,inactive
9,COc1cc(C)[nH]c(=O)c1CNC(=O)c1c(C)n([C@H](C)C2CCN(CC(F)(F)F)CC2)c2ccccc12,inactive
10,CCN1C[C@]2(OC(=O)c3ccccc3NC(C)=O)CC[C@H](OC)[C@@]34[C@H]5CC6[C@@H](OC)C[C@](O)(C(C[C@@H]23)[C@@H]14)[C@@]5(O)[C@@H]6OC,inactive
11,COc1cc([C@@H]2c3cc4c(cc3[C@@H](O)C3COC(=O)C32)OCO4)cc(OC)c1O (stereo not given in full),0.296 µM (active)
12,C/C(=C\c1csc(C)n1)[C@@H]1C[C@@H]2O[C@@H]2CCC[C@H](C)[C@H](O)[C@@H](C)C(=O)C(C)(C)[C@@H](O)CC(=O)O1,0.0235 µM (active)
13,C#CC1(O)CCC2C3CCC4=CC(=O)CCC4(C)C3CCC21C (stereo not given),inactive
14,C[C@]12CC[C@H](O)CC1=CC[C@@H]1[C@@H]2CC[C@]2(C)C(=O)CC[C@@H]12,inactive
15,COC1=C[C@@H]2[C@@H]3Cc4ccc(OC)c(O)c4[C@]2(CCN3C)CC1=O,inactive
16,C/C=C(\C)C(=O)N[C@@H](c1ccccc1)[C@@H](O)C(=O)O[C@H]1C[C@@]2(O)[C@@H](OC(=O)c3ccccc3)[C@@H]3[C@]4(OC(C)=O)CO[C@@H]4C[C@H](O)[C@@]3(C)C(=O)[C@H](OC(C)=O)C(=C1C)C2(C)C,0.0468 µM (active)
17,CNCC(O)c1ccc(O)cc1 (stereo not given),inactive
18,Cn1c(CCCC(=O)O)nc2cc(N(CCCl)CCCl)ccc21,16.6 µM (active)
19,C[C@]12CC[C@@H]3c4ccc(OC(=O)N(CCCl)CCCl)cc4CC[C@H]3[C@@H]1CC[C@@H]2OP(=O)(O)O,inactive
20,NC(=O)[C@@H](CC1CC1)[C@@H](CCC(F)(F)F)C(=O)N[C@H]1N=C(c2ccccc2)c2cccc(F)c2NC1=O,inactive
